From the supplement of paper PMC10127200
Structures can show the parent of a compound that is named as a salt.

Tests used:
Test in all cases: Euclidean distance of Cell Painting phenotypic profile (signed KS, 77 features) to DMSO centroid (dimensionless distance); 5 or 10 uM (library dependent); higher = stronger phenotypic change vs DMSO (phenoactivity)
Conditions in all cases: 48 h
786-O = tested on: 786-O
Method in brief: (§1)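 Five cancer lines, together with a healthy fibroblast line, received library compounds for 48 h at a library-dependent 10 or 5 uM and 0.1% DMSO final. Harmony then derived 77 features from confocal 20X images (9 fields/well) of the stained cells, scoring each as a signed Kolmogorov-Smirnov statistic against same-plate vehicle wells. After plate-position correction, correlation weighting and replicate averaging at the top dose, phenoactivity was taken as each profile's Euclidean distance to the median vehicle profile.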

A549 = tested on: A549
Method in brief: as §1

DU145 = tested on: DU145
Method in brief: as §1

FB = tested on: FB
Method in brief: as §1

HEPG2 = tested on: HEPG2
Method in brief: as §1

OVCAR4 = tested on: OVCAR4
Method in brief: as §1

Structure (SMILES)	Euclidean distance (786-O)	Euclidean distance (A549)	Euclidean distance (DU145)	Euclidean distance (FB)	Euclidean distance (HEPG2)	Euclidean distance (OVCAR4)
COc1cccc(OC)c1C(=O)OCc1cc(O)ccc1O[C@@H]1O[C@H](CO)[C@@H](O)[C@H](O)[C@H]1O [Curculigoside]	0.665	0.731	0.819	0.662	0.446	1.36
CCCc1nn(C)c2c(=O)[nH]c(-c3cc(S(=O)(=O)N4CCN(C)CC4)ccc3OCC)nc12 [Sildenafil Mesylate]	1.12	0.763	0.989	1	0.692	0.995
O=C(C[S+]([O-])Cc1ccco1)NC/C=C\COc1cc(CN2CCCCC2)ccn1 (stereo not given) [Lafutidine]	0.976	1.04	1.52	1.4	2.06	1.4
COc1cccc(Nc2c(C(N)=O)cnc3c(C)cc(S(=O)(=O)c4cccc(C(=O)N(C)C)c4)cc23)c1	1.2	0.89	1.05	1.95	1.19	1.48
COCCNCc1ccc(-c2cc3nccc(Oc4ccc(NC(=O)C5(C(=O)Nc6ccc(F)cc6)CC5)cc4F)c3s2)nc1 [Sitravatinib (MGCD516)]	5.08	4.94	5.04	5.24	4.74	4.64
COc1ccc(CC2c3cc(OC)c(OC)cc3CC[N+]2(C)CCC(=O)OCCCCCOC(=O)CC[N+]2(C)CCc3cc(OC)c(OC)cc3C2Cc2ccc(OC)c(OC)c2)cc1OC (stereo not given) [Atracurium Besylate]	1.83	0.711	1.16	0.918	1.14	1.51
CCCCOc1ccc(CC(=O)NO)cc1 [Bufexamac]	1.36	1.11	0.87	1.25	0.883	1.39
CC(C)(C)NCC(O)COc1cccc2c1CCC(=O)N2 (stereo not given) [Carteolol HCl]	1.14	0.612	0.836	1.22	0.541	2.01
Oc1c(Cl)cc(Cl)c2cccnc12 [Chloroxine]	2.07	2.64	1.54	1.48	2.06	2.02
C[C@H]1[C@H](C)CC[C@]2(C(=O)O)CC[C@]3(C)C(=CC[C@@H]4[C@@]5(C)C[C@@H](O)[C@H](O)[C@@](C)(CO)[C@@H]5CC[C@]43C)[C@H]12 [Asiatic Acid]	0.996	0.839	1.11	1.04	1.24	0.885
C[C@]1(c2nc3c(C(N)=O)cccc3[nH]2)CCCN1 [Veliparib (ABT-888)]	1.29	1	0.896	1.35	0.938	1.16
CN(C)CCC[C@@]1(c2ccc(F)cc2)OCc2cc(C#N)ccc21 [Escitalopram Oxalate]	1.58	1.12	1.67	0.918	0.791	1.43
C[C@@H](O)[C@H]1C(=O)N2C(C(=O)O)=C([C@H]3CCCO3)S[C@H]12 [Faropenem Sodium]	1.24	0.485	1	0.587	0.554	0.718
CCC[C@H](NC(=O)/C(C#N)=C/c1cccc(Br)n1)c1ccccc1 [Degrasyn (WP1130)]	5.15	4.08	4.95	2.59	1.66	4.93
O=C(O)/C=C/c1ccc(Cn2ccnc2)cc1 [Ozagrel]	1.04	0.773	1.51	0.921	0.736	1.43
CC1(C)O[C@@H]2C[C@H]3[C@@H]4C[C@H](F)C5=CC(=O)C=C[C@]5(C)[C@@]4(F)[C@@H](O)C[C@]3(C)[C@]2(C(=O)CO)O1 [Fluocinolone Acetonide]	1.43	1.77	2	2.02	0.86	2.22
CCOc1nc2cccc(C(=O)OC(C)OC(=O)OC3CCCCC3)c2n1Cc1ccc(-c2ccccc2-c2nn[nH]n2)cc1 (stereo not given) [Candesartan Cilexetil]	1.1	0.605	1.35	0.788	1.82	1.29
CCCCNc1ncc(-c2ccc(CN3CCOCC3)cn2)c(NC2CCC(O)CC2)n1 (stereo not given)	0.709	1.2	0.694	1.26	0.659	0.882
N=C(N)NC(=N)N1CCOCC1 [Moroxydine HCl]	1.5	0.937	1.25	0.666	0.422	1.22
CN(C)[C@@H]1C(O)=C(C(N)=O)C(=O)[C@@]2(O)C(O)=C3C(=O)c4c(O)ccc(Cl)c4[C@@H](O)[C@H]3C[C@@H]12 [Demeclocycline HCl]	0.985	0.836	0.951	1.05	0.887	1.53
COc1ccc(C(C)=O)c(O)c1 [Paeonol]	1.07	0.755	0.885	0.979	0.302	1.58
COc1cc(/C=C/C(=O)O)ccc1O [Ferulic Acid]	0.857	0.966	0.806	0.925	0.541	1.73
Nc1ncnc2c1ncn2[C@@H]1O[C@H](CO)[C@@H](O)[C@@H]1O [Vidarabine monohydrate]	0.895	1.22	0.966	0.665	1.66	1.18
C[C@@H](O)[C@H]1C(=O)N2C(C(=O)O)=C(SCCNC=N)C[C@H]12 [Imipenem]	0.957	1.45	0.986	0.737	0.883	0.789
N=C(N)NC(=O)c1nc(Cl)c(N)nc1N [Amiloride HCl dihydrate]	1.53	1.27	1.11	1.58	0.663	1.28
